Measured values reported in PubChem BioAssay AID485344 (National Center for Advancing Translational Sciences (NCATS), 2010).
In all, about 340,000 compounds went through this assay and about 6,900 (2%) were called active. For the sample, actives were picked, then their nearest neighbours and some compounds at random. Values without a mark were called inactive. Rule as the data show it: active = inhibition above about 30%; inactive = below that, where a call was filed.

Target: D(2) dopamine receptor (Homo sapiens) (UniProt P14416)
Sequence (P14416 whole entry, looked up): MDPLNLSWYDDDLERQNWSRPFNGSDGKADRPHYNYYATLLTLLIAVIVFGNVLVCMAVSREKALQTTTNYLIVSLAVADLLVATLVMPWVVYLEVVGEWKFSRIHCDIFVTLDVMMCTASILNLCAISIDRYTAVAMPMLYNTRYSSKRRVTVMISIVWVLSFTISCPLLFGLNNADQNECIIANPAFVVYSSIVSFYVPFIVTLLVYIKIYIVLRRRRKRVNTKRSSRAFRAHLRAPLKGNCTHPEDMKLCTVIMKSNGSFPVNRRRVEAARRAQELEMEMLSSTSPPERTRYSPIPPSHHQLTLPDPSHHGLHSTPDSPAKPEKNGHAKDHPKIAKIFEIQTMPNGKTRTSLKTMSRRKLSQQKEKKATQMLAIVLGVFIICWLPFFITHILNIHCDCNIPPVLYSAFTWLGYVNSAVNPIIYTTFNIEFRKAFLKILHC
Experiment: HTS Assay for Allosteric Antagonists of the Human D2 Dopamine Receptor: Primary Screen for Antagonists; also: 0% is about no effect
Settings: HEK293 TREx D2 cells, calcium flux, dopamine EC80; at 10 µM; stronger effect = higher value
Outline: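 HEK293 T-REx D2 cells, tet-induced, calcium dye no-wash. Cpd pintool add, 180 s kinetic, then EC80 DA, 180 s kinetic. Ca flux read.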

| SMILES | inhibition |
| --- | --- |
| CN(CC(=O)Nc1ccc(Cl)cc1)CC(=O)Nc1cccc2ccccc12 | -6.32% |
| COc1ccc2c(C)cc(SCC(=O)NCC3CCCO3)nc2c1 (configuration not stated) | 0.454% |
| Cc1cc(-c2nnc(CCC(=O)NC(c3ccccc3)c3ccccc3)o2)no1 | 4.61% |
| O=C(CCCn1c(=O)[nH]c2cc(Cl)ccc2c1=O)NCCN1CCN(c2ccccc2)CC1 | 81.3% (active) |
| COc1cc(OC)c(C(=O)OCC(=O)N2CC(=O)Nc3ccccc32)cc1OC | -2.09% |
| O=C(Nn1cnc2ccccc2c1=O)c1ccc([N+](=O)[O-])cc1Cl | -1.86% |
| O=C(c1ccco1)N1CCN(C(=O)c2ccc(COc3ccc(F)cc3)o2)CC1 | 1.11% |
| Cc1nn(CCOc2ccccc2)c(=O)n1-c1ccccc1F | 4.74% |
| COc1ccc(NC(=O)N2CCC(Cc3ccccc3)CC2)cc1 | 3.66% |
| Cc1ccc(Cl)c(OCC(=O)N2CCc3ccccc3C2)c1 | 2.48% |
| CC(=O)NCC(=O)N(Cc1ccco1)C1(C(=O)NC2CCCC2)CCCCC1 | 22.2% |
| CC1CCN(CC(O)COc2ccc(C(=O)c3ccccc3)cc2)CC1 (configuration not stated) | 2.36% |
| CN(C)C(=O)N=NC(=O)N(C)C | 6.75% |
| OC(COCc1ccco1)CN1CCN(c2ccccc2)CC1 (configuration not stated) | 74.4% (active) |
| CCN(C(=O)COC(=O)C1CCN(S(=O)(=O)c2ccc(C)c(C)c2)CC1)C1CCS(=O)(=O)C1 (configuration not stated) | 10.6% |
| COC(=O)c1ccc(NC(=O)C(C)N2C(=O)c3ccccc3C2=O)cc1 (configuration not stated) | 4.17% |
| CCS(=O)(=O)N1CCC(C(=O)N2CCN(c3ccccc3)CC2)CC1 | -2.98% |
| CCN(CC)S(=O)(=O)c1cc(C(=O)Nc2cc(S(=O)(=O)N3CCOCC3)ccc2N2CCCC2)ccc1F | -9.39% |
| CCS(=O)(=O)Nc1cccc(-c2cc(-c3ccccc3)c3cc(C)ccc3n2)c1 | 30.3% (active) |

| SMILES | inhibition |
| --- | --- |
| O=S(=O)(Nc1cc(Cl)ccc1N1CCOCC1)c1ccccc1Cl | -22.2% |
| CCC(CC)C(=O)Nc1ccc(S(=O)(=O)Nc2nccs2)cc1 | 32.1% (active) |
| O=C(NCCN1CCN(Cc2ccccc2)CC1)c1cc2c(=O)[nH]c3ccccc3c2s1 | -24.6% |
| Cc1ccc(NC(=O)C(c2ccccc2)N2CCN(C(=O)c3ccco3)CC2)cc1 (configuration not stated) | -0.875% |
| Nn1c(SCC(=O)NC2CCCC2)nnc1-c1ccccc1F | -13.5% |
| O=C(c1ccc(Cl)cc1)c1cnc(Nc2ccccc2)s1 | -15.9% |
| CN(C)S(=O)(=O)c1cccc(NC(=O)COc2ccc3ccccc3c2)c1 | 7.96% |
| O=C1C=C(c2cccc(Br)c2)C[C@@H](c2ccc(F)cc2)C1 | -5.1% |
| N/C(=N\OC(=O)/C=C/c1ccccc1)c1ccc(Br)cc1 | -2.34% |
| CC(C)C(=O)Nc1cccc(NC(=S)NC(=O)C(c2ccccc2)c2ccccc2)c1 | -3.17% |
| O=C(CSCc1ccc(Cl)cc1)N1CCN(Cc2ccc3c(c2)OCO3)CC1 | 15.1% |
| CC(C)N(C(=O)CSc1nnc(NC2CC2)s1)c1ccccc1 | -9.12% |
| CCOC(=O)C1CCCN(C(=O)c2ccc(C)c(S(=O)(=O)N3CCCCC3)c2)C1 (configuration not stated) | -2.03% |
| Cc1ccc(S(=O)(=O)NCCC(=O)NCc2ccc(Cl)cc2)cc1C | -19% |
| COc1ccc(NC(=O)c2sc(N)nc2-c2ccccc2)cc1 | -6.34% |
| O=C(Nc1ccccc1F)c1ccc(S(=O)(=O)N2CCCCCC2)cc1 | -10.1% |
| Cc1ccc(NC(=O)Nc2cccc(C(F)(F)F)c2)nc1 | -7.91% |
| COc1ccc(NS(=O)(=O)c2cc(NC(=O)COc3ccccc3F)ccc2OC)cc1 | -11% |
| N#CCc1ccc(OC(=O)c2cccnc2)cc1 | 0.882% |

| SMILES | inhibition |
| --- | --- |
| O=CN1CCN(C(=O)c2ccc(Br)o2)CC1 | -1.93% |
| O=C(O)Cc1sc(-c2ccccc2)nc1-c1cccs1 | 3.67% |
| O=C(NNC(=O)c1cc(S(=O)(=O)N2CCCCC2)ccc1Cl)c1ccccc1O | 9.25% |
| c1ccc(-c2cnc(CN3CCN(c4ccccc4)CC3)o2)cc1 | 77.7% (active) |
| CCCCn1c(O)c(N=NC(=O)Cn2c(C(F)(F)F)nc3ccccc32)c2ccccc21 | 16.8% |
| CN1CCN(c2ccc([N+](=O)[O-])c(Sc3nc4ccccc4[nH]3)c2)CC1 | 88.9% (active) |
| COc1ccc(C(=O)OCC(=O)Nc2cccc(C(C)=O)c2)cc1OC | 113% (active) |
| CCN(CC(=O)Nc1ccccc1C(F)(F)F)C(=O)CSCc1c(C)noc1C | 1.97% |
| Cc1ccc2nc(-c3ccncc3)cc(C(=O)Nc3ccncc3)c2c1 | -15.6% |
| Cc1ccc2oc(=O)c3cnn(CC(=O)N(Cc4ccco4)C4CCCCC4)c3c2c1 | 32.4% (active) |
| CC(C)C(=O)Nc1cccc(NC(=O)c2ccc([N+](=O)[O-])cc2Cl)c1 | 39.3% (active) |
| Cc1c(CN2CCC(C)CC2)c(=O)n(-c2ccccc2)n1C | -7.69% |
| CC(=O)c1ccccc1NC(=O)C1CC(=O)N(c2ccc3c(c2)OCCO3)C1 (configuration not stated) | -6.21% |
| Cc1ccc(-c2nn(-c3ccccc3)cc2/C=N/NC(=O)c2ccc3c(c2)OCO3)cc1 | 31.8% (active) |
| O=C(CCNC(=O)c1ccc(Br)cc1)NCCCc1ccccc1 | 34.2% (active) |
| CC1CN(C2CCN(C(=O)COc3ccccc3)CC2)CC(C)O1 (configuration not stated) | -12.1% |
| NS(=O)(=O)c1cc(C(=O)OCC(=O)NNC(=O)c2ccccc2)ccc1Cl | 2.99% |
| O=C(Cc1ccccc1)NCc1ccc(F)cc1 | 7.68% |
| O=C(C1CCC1)N1CCN(S(=O)(=O)c2ccc([N+](=O)[O-])cc2)CC1 | -8.41% |
